Bioassay records (PubChem BioAssay)
ST2 inh: inhibitors of human ST2 (IL1RL1) binding to IL-33. Q01638. AlphaLISA ST2-Fc/biotin-IL-33 interaction, 1 h. inhibition, % for hits at 17 µM. 2.3% of 78,000 active. AID 1259354; in the data active means inhibition above about 30%
Target sequence (Q01638 whole entry, looked up): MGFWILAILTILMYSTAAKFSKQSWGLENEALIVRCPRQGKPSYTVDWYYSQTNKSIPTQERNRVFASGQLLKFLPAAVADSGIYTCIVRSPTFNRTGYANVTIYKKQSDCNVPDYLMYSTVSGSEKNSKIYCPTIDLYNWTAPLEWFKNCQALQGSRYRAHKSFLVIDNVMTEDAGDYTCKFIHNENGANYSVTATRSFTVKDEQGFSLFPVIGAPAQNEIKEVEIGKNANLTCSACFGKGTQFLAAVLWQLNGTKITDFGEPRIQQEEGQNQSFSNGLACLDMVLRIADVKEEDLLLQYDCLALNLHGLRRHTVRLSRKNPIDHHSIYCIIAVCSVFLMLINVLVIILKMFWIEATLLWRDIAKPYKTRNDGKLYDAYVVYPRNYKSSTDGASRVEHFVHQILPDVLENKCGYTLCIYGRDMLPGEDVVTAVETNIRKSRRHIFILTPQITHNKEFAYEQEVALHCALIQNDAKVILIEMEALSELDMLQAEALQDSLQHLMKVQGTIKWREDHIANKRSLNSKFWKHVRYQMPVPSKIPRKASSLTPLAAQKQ
The depositor's hits bear a star; i = inactive; ! = not active in a repeat. Many of the other results were omitted from the sample, so hits are more common in it than they were.

SMILES	ST2 inh
COc1cc(CN2CCN(Cc3ccccc3)CC2)c([N+](=O)[O-])cc1OC	i
O=C(CSc1ncn[nH]1)Nc1cc(C(F)(F)F)ccc1Cl	i
CCn1c(-c2ccc(S(=O)(=O)N3CCCCC3)cc2)csc1=Nc1ccccc1OC	61%*
COc1ccc(C=Nc2ccc3oc(-c4ccncc4)nc3c2)cc1Cl	33%*
O=S(=O)(c1ccc(-c2csc(=Nc3ccc(Cl)cc3)n2CCCO)cc1)N1CCCC1	40%*
Cc1cccn2c(=O)c3cc(C(=O)NCc4cccnc4)c(=N)n(CCCn4ccnc4)c3nc12	i
CCn1c(C)csc1=NC(=O)c1ccccc1O	i
CC1=C(CCN2CCC(CCC(=O)N3CCCC3)CC2)C(C)(C)CCC1	i
Cc1c(C(=O)Cc2ccccc2)n(C)c2ccccc12	37%*
Cc1ccc(-c2nc3ccc(Br)cn3c2Nc2ccc3c(c2)OCO3)o1	i
CCOc1ccc(NC(=O)c2cccc([N+](=O)[O-])c2)cc1	i
CCOC(=O)C1=C(C)NC2=C(C(=O)CCC2)C1c1cc(Br)c(O)c(OCC)c1 (configuration not stated)	i
O=c1/c(=C\c2ccc(-c3ccccc3[N+](=O)[O-])o2)sc2nc3ccccc3n12	i
N#Cc1c(N=CN2CCCCC2)sc2c1CCCCC2	35%*
COc1ccc(C(=O)Nc2ccc([N+](=O)[O-])cc2)cc1	i
O=C(O)c1cccc(Nc2nc(-c3cccs3)cs2)c1	i
CCOC(=O)C1(C/C=C/c2ccccc2)CCCN(C(=O)c2cc(C(C)C)no2)C1 (configuration not stated)	i
CC1CCCC[C@H]2C(=O)C=C[C@H](O)[C@@H]2CC(=O)O1 (some centres not stated)	46%*
O=C(NCCc1ccc(Cl)cc1)c1ccc(Cn2c(=O)[nH]c3ccsc3c2=O)cc1	37%*!
Cc1ccccc1-c1c(C(F)(F)F)oc2c(C)c(O)ccc2c1=O	i
O=c1cc(Cc2nnc(SCc3ccc(Br)cc3)n2-c2ccccc2)[nH]c(=O)[nH]1	i
Nc1nc2n(n1)C(c1ccco1)CC(c1ccc(F)cc1)N2 (configuration not stated)	i
Cc1ccccc1N=Cc1cc([N+](=O)[O-])ccc1O	i
CS(=O)(=O)N1CCOC(CNC2CCC3(CCNCC3)CC2)C1 (configuration not stated)	i
COc1ccc(-n2nc3cc(C)c(NC(=O)c4ccc(Cl)c([N+](=O)[O-])c4)cc3n2)cc1	i
SMILES	ST2 inh
COCCN1CC(C(=O)NCCCc2ccc(F)cc2)CCC1=O (configuration not stated)	i
O=C(O)C1CCCCC1C(=O)Nc1nnc(C2CC2)s1 (configuration not stated)	i
O=C1NCCC[C@@H]1NC(=O)[C@@]1(O)C[C@@H](O)[C@H](O)[C@@H](NS(=O)(=O)c2cccc(C(F)(F)F)c2)C1	i
CCC(C)n1c(=N)c(C(=O)NC2CCCCC2)cc2c(=O)n3ccccc3nc21 (configuration not stated)	i
COc1cccc(CC(=O)NCc2cnn3ccccc23)c1	33%*
CCOc1ccc(NC(=O)C(C)Sc2nnc(-c3ccc(OC)c(OC)c3)o2)cc1 (configuration not stated)	i
O=C(Nc1ccccc1Br)c1ccc([N+](=O)[O-])cc1	i
COC(=O)c1c(NC(=O)c2cc([N+](=O)[O-])nn2Cc2ccccc2)sc2c1CCCC2	i
O=C1NC[C@@H](CCC(=O)N2CCN(c3ccccn3)CC2)N2C[C@@H](NCc3ccc(F)cc3)C[C@@H]12	i
CCOc1cc(C2Nc3ccccc3-c3nnc(SC)nc3O2)cc(Cl)c1O (configuration not stated)	i
O=C(c1cccc2c1OCC2)N1CCN(Cc2ccccc2CO)CC1	i
COc1cc2oc(=O)ccc2c(OC)c1OC	i
Cc1nc2cc(-c3ccccc3)nn2c(C)c1CCC(=O)NCCN1CCCC1	i
COc1cccc(Nc2cc(C)nc3ccc(Cl)cc23)c1	i
CCOc1ccc(-n2c(SCc3ccc(F)cc3)nc3c(c2=O)SCC3)cc1	i
COc1ccccc1/C=C/C1=NC(=C\c2cccc(Cl)c2)/C(=O)O1	34%*
COc1ccccc1C(=O)Nc1ccc2oc(-c3ccc(F)cc3Cl)nc2c1	i
CC(O)CNc1ccc(C(F)(F)F)cc1[N+](=O)[O-] (configuration not stated)	i
N#Cc1ccc(Oc2ccc(C(=O)O)cc2)cc1C#N	i
CC12CC(NC(=O)N1c1ccc(Br)cc1)c1cc(Br)ccc1O2 (configuration not stated)	i
CCOc1ccc(OCCN2CCCC2)cc1	i
O=C(Nc1ccccc1)c1cc2ccccc2oc1=Nc1cccc(F)c1	i
O=C(NC1CCCCCC1)C1CCN(C(=O)c2ccc(F)cc2)CC1	i
COc1ccc(OC)c(/C=C2\N=C(c3ccc(OC)c([N+](=O)[O-])c3)OC2=O)c1	i
O=C(NCc1ccc2c(c1)OCO2)c1ccc2nc3ccc(Cl)cc3c(=O)n2c1	i
SMILES	ST2 inh
COc1ccc(Br)cc1/C=C1\C(=O)Nc2ccc(Br)cc21	36%*
CCOC1=CC(c2ccc(F)cc2)Oc2ccccc21 (configuration not stated)	i
COc1cc(C2N(Cc3ccccc3)CCN2Cc2ccccc2)ccc1O	i
NC(=O)CSc1oc(-c2ccccc2)nc1S(=O)(=O)c1ccc(Cl)cc1	i
Nc1ccc2oc(-c3cc(F)c(F)cc3Cl)nc2c1	i
Cc1cccc(-n2ncc3c(NCc4ccccc4Cl)ncnc32)c1	i
COc1cccc(C(=O)N2CCC(c3ccccc3)CC2)c1	i
COc1ccccc1NC1=CC(=NS(=O)(=O)c2cccs2)c2ccccc2C1=O	90%*
COc1ccccc1/C=c1\sc2nnc(-c3ccc(C)cc3)n2c1=O	i
O=C(O)c1ccccc1N1C(=O)C2C3CC(C(Br)C3Br)C2C1=O (configuration not stated)	i
Cc1cccc(Nc2c(-c3ccc(C)o3)nc3cnccn23)c1	i
Cc1ccccc1OCc1nc(C#N)c(N2CCCCC2)o1	68%*
CCOC(=O)c1csc(Nc2nc3ccc(OC)cc3s2)n1	i
O=C(CN1CCN(Cc2ccc(F)cc2Cl)S1(=O)=O)Nc1ccccc1	i
CC(C)=Cc1oc2c(Cl)cc(Cl)cc2c1N1CCOCC1	30%*
Cc1ccccc1NC(=O)c1cccc(Br)c1	i
COc1cc(NCC2(c3ccccc3)CCN(C)CC2)ncn1	31%*
CN1CC(n2cnc(-c3ccccc3)c2-c2ccccc2C(=O)O)CCC1=O (configuration not stated)	i
Cn1cc(CC(=O)NCC2CCCO2)c2ccccc21 (configuration not stated)	i
Nc1cc(=O)nc(SCC(=O)Nc2nc3c(s2)CCCC3)n1-c1ccccc1	i
Cc1ccccc1NCN1C(=O)C2C3C=CC(C3)C2C1=O (configuration not stated)	i
CCCc1cc(C(=O)NCCC2CN(C)CCO2)ccn1 (configuration not stated)	i
C=CCOc1ccc(C=Nc2ccc(C(C)C)cc2)c(O)c1	41%*
COc1cccc(Cn2c(CNS(=O)(=O)c3ccc([N+](=O)[O-])cc3)nc3cccnc32)c1	i
